Assay results published in the supplement of paper PMC7366291.
Counter-ions that a name gives are not always drawn. ± gives the standard deviation.

tested on: Danio rerio Tg(wt1b:EGFP) embryo, pronephros; assay: glomerular separation, fold change vs DMSO control; higher = glomeruli further apart (abnormal); conditions: 25 µM; exposure: 24-48 hpf
Outline: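 Features are reported as fold changes against the mean of same-day DMSO-treated embryos. Before that, values more than 2 SD away from the feature mean were excluded. The embryos, dechorionated Tg(wt1b:EGFP) zebrafish, had been exposed from 24 to 48 hpf at 28.5°C to 25 μM compound in 0.5% DMSO in HEPES-buffered E3 with 0.003% PTU, and distances and angles came from 16 manually set points on maximum projections of dorsal pronephros images in Fiji.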

Structure (SMILES) | glomerular separation
CN(C)CCN(Cc1cccs1)c1ccccn1 [Methapyrilene hydrochloride] | 0.984 ± 0.37
Cc1ccnc2c1NC(=O)c1cccnc1N2C1CC1 [Nevirapine] | 1.13 ± 0.48
CC(Oc1ccccc1)C(=O)N[C@@H]1C(=O)N2[C@@H]1SC(C)(C)[C@@H]2C(=O)O (some centres undefined) [Phenethicillin potassium salt] | 0.88 ± 0.24
CN1CCN(CCCN2c3ccccc3Sc3ccc(C(F)(F)F)cc32)CC1 [Trifluoperazine dihydrochloride] | 1.22 ± 0.54
CCN(CC)CCCC(C)Nc1c2ccc(Cl)cc2nc2ccc(OC)cc12 (centres undefined) [Quinacrine dihydrochloride hydrate] | 0.766 ± 0.2
N=C(N)NCCN1CCCCCCC1 [Guanethidine sulfate] | 0.862 ± 0.46
Nc1nc(=O)c2c([nH]1)NC[C@@H](CNc1ccc(C(=O)N[C@@H](CCC(=O)O)C(=O)O)cc1)N2C=O [Folinic acid calcium salt] | 0.989 ± 0.3
COc1cc2nc(N(C)CCCNC(=O)C3CCCO3)nc(N)c2cc1OC (centres undefined) [Alfuzosin hydrochloride] | 1.23 ± 0.62
CC(=O)O[C@]1(C(C)=O)CC[C@H]2[C@@H]3C=C(C)C4=CC(=O)CC[C@]4(C)[C@H]3CC[C@@]21C [Megestrol acetate] | 1.27 ± 0.82
CCN(CC)CCNC(=O)c1cc(Cl)c(N)cc1OC [Metoclopramide monohydrochloride] | 0.868 ± 0.25
COCC1=C(C(=O)OC(C)OC(=O)OC(C)C)N2C(=O)[C@@H](NC(=O)/C(=N\OC)c3csc(N)n3)[C@H]2SC1 (some centres undefined) [Cefpodoxime proxetil] | 1.06 ± 0.52
CCC(=O)[C@@]1(C)[C@H](C)C[C@H]2[C@@H]3CCC4=CC(=O)C=C[C@]4(C)[C@H]3[C@@H](O)C[C@@]21C [Rimexolone] | 1.28 ± 0.36
Brc1c(NC2=NCCN2)ccc2nccnc12 [Brimonidine L-Tartrate] | 0.614 ± 0.22
COc1ccc2[nH]c([S+]([O-])Cc3ncc(C)c(OC)c3C)nc2c1 (centres undefined) [Omeprazole] | 1.15 ± 0.38
CCOC(=O)[C@H](CCc1ccccc1)N[C@@H](C)C(=O)N1Cc2ccccc2C[C@H]1C(=O)O [Quinapril hydrochloride] | 0.927 ± 0.39
O=C(NC(Cc1cc(=O)[nH]c2ccccc12)C(=O)O)c1ccc(Cl)cc1 (centres undefined) [Rebamipide] | 0.748 ± 0.25
C[C@@H]1C[C@H]2[C@@H]3C[C@H](F)C4=CC(=O)C=C[C@]4(C)[C@@]3(Cl)[C@@H](O)C[C@]2(C)[C@H]1C(=O)COC(=O)C(C)(C)C [Clocortolone pivalate] | 1.59 ± 0.52
CC(C)N1CCN(c2ccc(OCC3COC(Cn4cncn4)(c4ccc(Cl)cc4Cl)O3)cc2)CC1 (centres undefined) [Terconazole] | 0.864 ± 0.17
CNCCC=C1c2ccccc2CCc2ccccc21 [Nortriptyline hydrochloride] | 1.04 ± 0.35
CCN(CC)C(C)CN1c2ccccc2Sc2ccccc21 (centres undefined) [Ethopropazine hydrochloride] | 0.571 ± 0.084
CN1CCC(=C2c3ccccc3Sc3ccccc32)CC1 [Pimethixene maleate] | 1.32 ± 0.41
CCOc1ccc2ccccc2c1C(=O)N[C@@H]1C(=O)N2[C@@H]1SC(C)(C)[C@@H]2C(=O)O [Nafcillin sodium salt monohydrate] | 0.868 ± 0.32
Cc1ccc(NC(=O)c2ccc(CN3CCN(C)CC3)cc2)cc1Nc1nccc(-c2cccnc2)n1 [Imatinib] | 1.09 ± 0.42
CCCCCN(C)CCC(O)(P(=O)(O)O)P(=O)(O)O [Ibandronate sodium] | 0.837 ± 0.21
CC(=O)OCC(=O)[C@@]1(O)CC[C@H]2[C@@H]3CCC4=CC(=O)C=C[C@]4(C)[C@@]3(F)[C@@H](O)C[C@@]21C [Isoflupredone acetate] | 1.22 ± 0.63
COc1ccc([C@@H]2CC(=O)c3c(O)cc(O[C@@H]4O[C@H](CO[C@@H]5O[C@@H](C)[C@H](O)[C@@H](O)[C@H]5O)[C@@H](O)[C@H](O)[C@H]4O)cc3O2)cc1O [Hesperidin] | 0.827 ± 0.15
C[C@](N)(Cc1ccc(O)c(O)c1)C(=O)O [Methyldopa (L,-)] | 1.03 ± 0.18
CCCc1nn(C)c2c(=O)[nH]c(-c3cc(S(=O)(=O)N4CCN(C)CC4)ccc3OCC)nc12 [Sildenafil] | 1.12 ± 0.37
CCN1CCN(C(=O)N[C@@H](C(=O)N[C@@H]2C(=O)N3C(C(=O)O)=C(CSc4nnnn4C)CS[C@H]23)c2ccc(O)cc2)C(=O)C1=O [Cefoperazone dihydrate] | 1.2 ± 0.23
